# Source: ChEMBL document CHEMBL4513146, “CO-ADD screening of Karazin Kharkiv National University (Ukraine) compounds”
# Results with a measured potency or affinity are listed apart.
# Legend:
# Staphylococcus aureus = details: Concentration 32 ug.mL-1;; ASSAY_TEST Inhibition of Bacterial Growth; detection method Absorption (OD600); MEDIA CAMHB; plate type 384well; NBS; CORNING #3640; time 18 hr
# Escherichia coli = details: Concentration 32 ug.mL-1;; ASSAY_TEST Inhibition of Bacterial Growth; detection method Absorption (OD600); MEDIA CAMHB; plate type 384well; NBS; CORNING #3640; time 18 hr
Compound,Inhibition (Staphylococcus aureus) [%],Inhibition (Escherichia coli) [%]
CCc1nnc2c(SCC(=O)Nc3cccc(C(C)=O)c3)nc3ccccc3n12,2.41,4.71
CC(C)c1ccc(NC(=O)Cn2nc3c(SCc4ccccc4)nccn3c2=O)cc1,1.97,-7.26
Cc1ccc(Oc2nccn3c(=O)n(CC(=O)Nc4ccc(Cl)cc4F)nc23)cc1,5.22,-5.2
Cc1ccc(CNC(=O)Cn2nc3c(SC4CCCCC4)nccn3c2=O)cc1,7.11,-3.86
Cc1ccc(-c2ccc3nn(CC(=O)N4CCN(c5ccccc5F)CC4)c(=O)n3n2)cc1C,3.55,-1.18
Cc1cccc(CN(c2ccccc2)S(=O)(=O)c2cccn3c(C)nnc23)c1,5.16,-11.12
Cc1ccc(-c2cc3c4nnc(CCC(=O)NCc5ccc(F)c(Cl)c5)n4ccn3n2)cc1C,9.12,-0.93
Cc1cc2nn(CC(=O)Nc3ccc4c(c3)OCCO4)c(=O)n2c(Nc2ccccc2C)n1,9.51,-1.19
O=C(CSc1nnc2c(=O)n(Cc3ccc(F)cc3)ccn12)NCC1CCCO1 (configuration not stated),8.21,-3.13
COc1ccc(-n2ccn3c(SCC(=O)N4CCN(c5ccccc5F)CC4)nnc3c2=O)cc1,7.08,-4.94
Cc1nnc2c(S(=O)(=O)N(Cc3ccccc3F)c3cc(F)cc(F)c3)cccn12,-8.28,2.33
CCCCNC(=O)Cn1nc2n(Cc3ccco3)c(=O)c3sccc3n2c1=O,2.23,-5.07
N#CCSc1nnc2c(=O)n(-c3ccccc3)ccn12,13.33,0.91
CC(=O)c1cccc(NC(=O)Cn2nc3c(N4CCN(c5ccccc5C)CC4)nccn3c2=O)c1,17.73,2.22
CCOc1cccc(CNC(=O)CCc2nnc3ccc(-c4ccc(C)cc4)nn23)c1,-1.51,-5.83
COc1ccc(NC(=O)c2ccc3nn(CC(=O)Nc4ccc(S(C)(=O)=O)cc4)c(=O)n3c2)cc1,11.72,-6.83
O=c1n(Cc2nc(-c3ccc(Br)cc3)no2)nc2ccc(-c3ccccc3)nn12,5.03,-5.77
CCc1nnc2c(SCC(=O)Nc3ccc(C(C)=O)cc3)nc3ccccc3n12,4.71,4.62
CC(C)Sc1ccc2nn(CC(=O)Nc3ccc(Cl)cc3F)c(=O)n2n1,9.58,-1.02
Cc1ccc(-c2cc3c4nn(CC(=O)Nc5c(C)cccc5C)c(=O)n4ccn3n2)cc1,9.95,0.29
COC(=O)c1ccccc1NC(=O)Cn1nc2c(Oc3ccccc3C)nccn2c1=O,4.43,-5.27
